The values that follow come from PubChem BioAssay (EPA / NIEHS).

Test [1] addresses Myc proto-oncogene protein (Homo sapiens) (UniProt P01106). Briefly: ATG_Myc_CIS: Attagene CIS-FACTORIAL HepG2 Assay for human Myelocytomatosis (Myc) Proto-Oncogene Transcription Factor (AID 2282990). The following applies: HepG2, Attagene cis-reporter transcription factor activity; actives raise or lower the signal. The essentials:
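Transiently transfected HepG2 cells bearing cis-promoter reporter units for endogenous transcription factors; 24 h exposure. Reporter mRNA measured by RT-PCR, 6-FAM primer extension, HpaI cut and capillary electrophoresis; bidirectional fit relative to DMSO.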

The nature of test [2]: ATG_NF_kB_CIS: Attagene CIS-FACTORIAL HepG2 Assay for human Nuclear Factor Kappa B (NF-kB) (AID 2282991). The note with it: HepG2 Attagene cis-factorial NF-kB reporter mRNA; actives raise or lower the signal. The essentials: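 After 24 h compound incubation, transfected HepG2 cells yield total RNA; reporter cDNA is PCR-amplified, end-labelled with 6-FAM, HpaI-digested and analysed on a genetic analyser. Endogenous factor activity, DMSO-referenced bidirectional fit.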

Test [3] can be described thus: ATG_NRF2_ARE_CIS: Attagene CIS-FACTORIAL HepG2 Assay for human Nuclear Factor Erythroid 2 Related Factor 2 (NFR2) response to Antioxidant Response Elements (ARE) (AID 2282992). The following applies: HepG2 Attagene ARE/NRF2 reporter, transcription factor activity; actives raise or lower the signal. In a few lines:
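Endogenous transcription factor activity read out as reporter transcript levels (RT-PCR plus capillary electrophoresis, fluorescence) in transiently transfected HepG2 cells. Measured at 24 h after dosing; gain or loss of signal fitted versus DMSO.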

Test [4] in a line: ATG_Oct_MLP_CIS: Attagene CIS-FACTORIAL HepG2 Assay for human Octamer-Binding Transcription Factor (Oct) (AID 2282993). The note with it: HepG2 Attagene cis-factorial Oct reporter, mRNA; actives raise or lower the signal. The essentials:
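Using HepG2 cells bearing transfected cis-reporter constructs, mRNA induction was read after 24 h by fluorescent RT-PCR and capillary electrophoresis, with DMSO defining baseline for gain- or loss-of-signal fits.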

Test [5] addresses Cellular tumor antigen p53 (Homo sapiens) (UniProt P04637). The test can be described thus: ATG_p53_CIS: Attagene CIS-FACTORIAL HepG2 Assay for human p53 Transcription Factor (AID 2282994). The note with it: HepG2 p53 cis-element reporter, Attagene mRNA; actives raise or lower the signal. In a few lines:
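Endogenous p53 activity read in transiently transfected HepG2 from a cis-element-driven reporter transcript after 24 h exposure. RNA reverse-transcribed, PCR-amplified, fluorescently labelled and sized by capillary electrophoresis; gain or loss fitted against DMSO baseline.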

Test [6] is described as follows: BSK_3C_uPAR: BioMAP Diversity Plus: 3C Assay for Urokinase-type plasminogen activator receptor (uPAR) Biomarker Activity (AID 2282998). The following applies: BioMAP 3C HUVEC, uPAR biomarker ELISA; actives raise or lower the signal. In a few lines:
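In this endothelial cell-based assay, human umbilical vein primary cells were treated with chemicals and harvested at 24 h. uPAR was quantified using ELISA, with gains or losses fitted relative to DMSO controls.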
Background: An ELISA detects its analyte on a solid surface through an enzyme-linked reagent.

A short description of test [7]: BSK_3C_VCAM1: BioMAP Diversity Plus: 3C Assay for Vascular cell adhesion molecule 1 (VCAM1) Biomarker Activity (AID 2282999). The note with it: BioMAP 3C HUVEC, VCAM1 ELISA, cytokine-stimulated; actives raise or lower the signal. In a few lines: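 HUVEC primary cells, 24 h compound exposure; VCAM-1 by ELISA; gain/loss of signal fitted bidirectionally vs DMSO baseline.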

A short description of test [8]: BSK_4H_Eotaxin3: BioMAP Diversity Plus: 4H Assay for Eotaxin 3 Biomarker Activity (AID 2283000).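 For outcome: CCL26 protein level quantified by ELISA in parallel with SRB cytotoxicity check.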 The note with it: primary human endothelial cells (HUVEC); actives raise or lower the signal. In a few lines: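 Endothelial primary cells (human umbilical vein) exposed to compound for 24 h. ELISA detection of Eotaxin-3.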
The target in test [9] is human Peroxisome Proliferator-activated Receptor alpha (PPARa), PPARA (gene 5465) (UniProt Q07869). Briefly: ATG_PPARa_TRANS: Attagene TRANS-FACTORIAL HepG2 Assay for human Peroxisome Proliferator-activated Receptor alpha (PPARa) (AID 2283001; active = hit-call score of the fitted dose curve at least 0.9, where 1 is the maximum). In a few lines: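 Transient HepG2 transfection, GAL4-UAS reporters, NR-Gal4 chimeras; 24 h compound exposure. Readout: reporter transcripts by RT-PCR, 6-FAM primer extension, HpaI digest, capillary electrophoresis. Positive direction vs DMSO baseline.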
Chain of human Peroxisome Proliferator-activated Receptor alpha (PPARa), PPARA (gene 5465) (Q07869 whole entry, looked up, the tested form may be a part): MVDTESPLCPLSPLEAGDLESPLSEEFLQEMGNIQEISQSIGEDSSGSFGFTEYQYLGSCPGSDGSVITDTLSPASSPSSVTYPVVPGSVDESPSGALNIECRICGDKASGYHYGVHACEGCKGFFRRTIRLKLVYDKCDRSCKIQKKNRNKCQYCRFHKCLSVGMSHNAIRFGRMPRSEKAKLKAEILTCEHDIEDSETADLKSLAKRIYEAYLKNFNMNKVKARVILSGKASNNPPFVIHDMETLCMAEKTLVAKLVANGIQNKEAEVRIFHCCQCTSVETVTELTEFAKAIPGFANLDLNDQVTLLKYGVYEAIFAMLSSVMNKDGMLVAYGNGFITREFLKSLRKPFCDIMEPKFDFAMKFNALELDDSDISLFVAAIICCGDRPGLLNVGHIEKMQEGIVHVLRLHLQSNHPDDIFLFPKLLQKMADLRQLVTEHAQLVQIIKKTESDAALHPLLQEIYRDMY

Test [10] in a line: BSK_3C_TissueFactor: BioMAP Diversity Plus: 3C Assay for Tissue Factor Biomarker Activity (AID 2282997). The following applies: BioMAP 3C HUVEC, tissue factor biomarker readout; actives raise or lower the signal. The essentials: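 Cells used were primary human umbilical vein endothelial cells. They were dosed with chemical, and after 24 h Tissue Factor was quantified by ELISA. Curves were fitted bidirectionally with DMSO as baseline.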

Where “and” joins values, the source holds several entries; their conditions need not be identical. Equal entries are not always repeated. Results filed as inconclusive are left out. The source holds several records for some structures; these can differ, active in one and inactive in another. Calls of active or inactive are those of the source. Rule for the calls, unless noted: active = hit-call score of the fitted dose curve at least 0.9, where 1 is the maximum; inactive = score below 0.9.

Chain of Myc proto-oncogene protein (Homo sapiens) (P01106 whole entry, looked up): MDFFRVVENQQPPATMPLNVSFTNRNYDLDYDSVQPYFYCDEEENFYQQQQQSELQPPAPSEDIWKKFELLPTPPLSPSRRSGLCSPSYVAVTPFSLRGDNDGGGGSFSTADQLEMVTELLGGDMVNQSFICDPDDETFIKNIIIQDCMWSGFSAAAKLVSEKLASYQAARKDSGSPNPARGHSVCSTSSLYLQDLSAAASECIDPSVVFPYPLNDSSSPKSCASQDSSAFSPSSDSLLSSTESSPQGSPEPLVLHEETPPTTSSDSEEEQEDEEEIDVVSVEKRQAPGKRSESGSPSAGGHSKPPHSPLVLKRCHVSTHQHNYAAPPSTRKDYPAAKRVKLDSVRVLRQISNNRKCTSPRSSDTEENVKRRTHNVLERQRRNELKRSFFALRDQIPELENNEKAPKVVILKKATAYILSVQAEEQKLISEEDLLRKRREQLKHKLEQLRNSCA
Chain of Cellular tumor antigen p53 (Homo sapiens) (P04637 whole entry, looked up): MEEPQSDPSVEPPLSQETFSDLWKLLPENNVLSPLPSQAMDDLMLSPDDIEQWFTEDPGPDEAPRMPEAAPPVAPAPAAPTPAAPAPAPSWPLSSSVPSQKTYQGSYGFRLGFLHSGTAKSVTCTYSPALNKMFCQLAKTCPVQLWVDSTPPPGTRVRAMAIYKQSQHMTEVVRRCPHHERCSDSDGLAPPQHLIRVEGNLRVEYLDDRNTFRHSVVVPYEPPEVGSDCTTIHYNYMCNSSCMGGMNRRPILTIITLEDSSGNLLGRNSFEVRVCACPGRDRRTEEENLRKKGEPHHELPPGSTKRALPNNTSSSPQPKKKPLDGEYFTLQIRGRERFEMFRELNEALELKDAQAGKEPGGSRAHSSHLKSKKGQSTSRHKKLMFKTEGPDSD

As to `OCCC(F)(F)C(F)(F)C(F)(F)C(F)(F)F`, the result in [1], in test [2], in test [3], in [4], in test [5] and in [6] was inactive. The outcome in test [7], in test [8] and in test [9] was inactive.

Take `CCCCCCCCCC`: the compound was classed as inactive in test [1], in test [2], in test [3], in [4], in test [5] and in test [10]. The outcome in [6], in [7], in [8] and in test [9] was inactive.

In the case of `COc1cc2c(c(OC)c1OC)-c1ccc(OC)c(=O)cc1[C@@H](NC(C)=O)CC2`, the call in [1], in [2], in [3], in [4] and in test [10] was inactive. Also, the AC50 in test [6] is 0.149 µM (active); in test [7], 0.404 µM (active); in test [8] it was 0.148 µM (active).

Consider `NNC(=O)c1ccncc1`, for which the compound was called inactive in test [1], in test [2], in test [3], in [4], in test [5] and in [6]. Further, the result in test [7], in test [8] and in test [9] was inactive.

In the case of `NC(=O)N1c2ccccc2C=Cc2ccccc21`, the call in test [1], in test [2], in [3], in [4], in test [10] and in [6] was inactive. Moreover, the outcome in test [7] and in test [8] was inactive.

For `OCCOCCOCCO`, the outcome in test [2], in test [3], in test [4], in [5], in test [10] and in [6] was inactive. Also, the result in test [7] and in [8] was inactive.

For the compound `CCCCCCCCN(C)C`, the outcome in test [1], in test [3], in test [4], in test [5], in test [10] and in test [6] was inactive. Further, the result in [7] and in test [8] was inactive.

`O=C(O)c1cccc(C[C@@H]2COc3ccc(OCc4nc5cc(F)ccc5s4)cc3[C@@H]2O)c1`: the AC50 was 100 µM (active) in test [2], 32.3 µM (active) in test [3] and 159 µM (active) in test [4]. The call in test [5], in [10], in test [6], in [7], in [8] and in test [9] was inactive.

`CC1(C)C(=O)N(Cl)C(=O)N1Cl`: the call in test [1], in [3], in test [4], in test [5], in [6] and in [7] was inactive. For the same compound, the result in test [8] and in test [9] was inactive.

Consider `O=c1[nH]cnc2c1ncn2[C@H]1CC[C@@H](CO)O1`, for which the outcome in test [1], in test [3], in test [4], in test [10], in test [6] and in test [7] was inactive. For the same compound, the result in test [8] was inactive.

As for `OCc1c[nH]c2ccccc12`, the AC50 in [2] is 25.5 µM (active); in test [3], 26.6 µM (active) [middle of 5 runs]; in test [5] it was 26.8 µM (active); in [10] it was 0.133 µM (active); in test [6], 20 µM (active); in test [8], 6.67 µM (active). Further, the result in [2], in [4], in test [5], in test [7] and in [9] was inactive.

For the compound `OCC(CO)(CO)CO`, the call in [1], in [3], in [4], in test [6], in test [7] and in [8] was inactive. The result in test [9] was inactive. Also, the AC50 in test [3] is 141 µM (active).

`FC(F)(F)C(F)(F)C(F)(F)C(F)(F)C(F)(F)C(F)(F)I`: the compound was called inactive in test [2], in test [3], in test [4], in test [5], in [6] and in test [7]. The result in test [8] and in [9] was inactive. Further, the AC50 in test [3] is 107 µM (active).

With `O=C1CN(N=Cc2ccc([N+](=O)[O-])o2)C(=O)N1`, the compound was called inactive in test [1], in [4], in test [5], in test [6], in test [7] and in test [8].

Take `S=P(N1CC1)(N1CC1)N1CC1`: the compound was classed as inactive in test [2], in test [3], in [4], in test [5], in test [10] and in test [6]. Further, the outcome in test [7], in test [8] and in test [9] was inactive. For the same compound, the AC50 in test [4] was 170 µM (active).

Turning to `CCCc1ccccc1`, the outcome in [1], in test [3], in test [4], in test [5], in [10] and in test [6] was inactive. Further, the outcome in [7] and in [8] was inactive.

In the case of `C[C@]12C=CC(=O)C=C1CC[C@H]1[C@@H]3C[C@@H](O)[C@](O)(C(=O)CO)[C@@]3(C)C[C@H](O)[C@@]12F`, the compound was called inactive in [1], in [3], in [4], in test [5], in [10] and in test [6]. Moreover, the result in test [7], in [8] and in [9] was inactive.

`OC(O)(C(F)C(O)(O)C(F)(F)F)C(F)(F)F`: the AC50 in test [2] is 16.6 µM (active) and 7.74 µM (active); in test [3], 39.4 µM (active); in test [5] it was 28.4 µM (active) and 21.2 µM (active); in test [6], 15.2 µM (active); in [8] it was 53.3 µM (active) and 53.6 µM (active). Also, the result in [3], in test [4], in test [6] and in [7] was inactive.

For `CCCCCCCC/C=C\CCCCCCCC(=O)OC[C@@H](O)[C@H]1OC[C@H](O)[C@H]1O`, the outcome in test [2], in [3], in test [4], in [5], in [10] and in test [6] was inactive. For the same compound, the outcome in [7], in [8] and in [9] was inactive.

`CCn1nc(C)c2c1C(=O)NCC(c1ccc(O)cc1)=N2`: the call in test [2], in test [3], in test [4], in test [10], in test [6] and in [7] was inactive. Also, the result in test [8] and in [9] was inactive. Besides, in [5], the half-maximal activity concentration (AC50) was 2.9 µM (active).

As for `CCCCCCCCCCCCCCO`, the compound was classed as inactive in test [2], in test [3], in [4], in test [5] and in [9]. Besides, the AC50 is 36.6 µM (active) in test [10], 34.4 µM (active) in test [6], 32.8 µM (active) in test [7] and 38.4 µM (active) in test [8].

In the case of `Cc1cccc(O)c1C`, the outcome in test [1], in [3], in [4], in [5], in test [10] and in [6] was inactive. Besides, the result in test [7], in [8] and in test [9] was inactive. In test [5], the AC50 was 168 µM (active).

What is called AC50 is the concentration giving half of the maximal activity seen.
